Reference: publication PMC4336329 (PLoS ONE, 2015)
The whole screen tested about 310,000 compounds, of which about 14,000 (4.5%) showed an effect of 50% or more. The effect is printed as a negative number. The sample as a whole holds a higher share of strong results than the screen did.

Molecular target: human ether-à-go-go-related gene (hERG) potassium channel (human, UniProt Q12809)
Experiment: primary screen, population patch clamp on CHO cells stably expressing hERG; higher = less effect of the substance
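Also: peak tail current of the secondary pulse compared with the same well before compound.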

Sequence of human ether-à-go-go-related gene (hERG) potassium channel (Q12809 whole entry, looked up): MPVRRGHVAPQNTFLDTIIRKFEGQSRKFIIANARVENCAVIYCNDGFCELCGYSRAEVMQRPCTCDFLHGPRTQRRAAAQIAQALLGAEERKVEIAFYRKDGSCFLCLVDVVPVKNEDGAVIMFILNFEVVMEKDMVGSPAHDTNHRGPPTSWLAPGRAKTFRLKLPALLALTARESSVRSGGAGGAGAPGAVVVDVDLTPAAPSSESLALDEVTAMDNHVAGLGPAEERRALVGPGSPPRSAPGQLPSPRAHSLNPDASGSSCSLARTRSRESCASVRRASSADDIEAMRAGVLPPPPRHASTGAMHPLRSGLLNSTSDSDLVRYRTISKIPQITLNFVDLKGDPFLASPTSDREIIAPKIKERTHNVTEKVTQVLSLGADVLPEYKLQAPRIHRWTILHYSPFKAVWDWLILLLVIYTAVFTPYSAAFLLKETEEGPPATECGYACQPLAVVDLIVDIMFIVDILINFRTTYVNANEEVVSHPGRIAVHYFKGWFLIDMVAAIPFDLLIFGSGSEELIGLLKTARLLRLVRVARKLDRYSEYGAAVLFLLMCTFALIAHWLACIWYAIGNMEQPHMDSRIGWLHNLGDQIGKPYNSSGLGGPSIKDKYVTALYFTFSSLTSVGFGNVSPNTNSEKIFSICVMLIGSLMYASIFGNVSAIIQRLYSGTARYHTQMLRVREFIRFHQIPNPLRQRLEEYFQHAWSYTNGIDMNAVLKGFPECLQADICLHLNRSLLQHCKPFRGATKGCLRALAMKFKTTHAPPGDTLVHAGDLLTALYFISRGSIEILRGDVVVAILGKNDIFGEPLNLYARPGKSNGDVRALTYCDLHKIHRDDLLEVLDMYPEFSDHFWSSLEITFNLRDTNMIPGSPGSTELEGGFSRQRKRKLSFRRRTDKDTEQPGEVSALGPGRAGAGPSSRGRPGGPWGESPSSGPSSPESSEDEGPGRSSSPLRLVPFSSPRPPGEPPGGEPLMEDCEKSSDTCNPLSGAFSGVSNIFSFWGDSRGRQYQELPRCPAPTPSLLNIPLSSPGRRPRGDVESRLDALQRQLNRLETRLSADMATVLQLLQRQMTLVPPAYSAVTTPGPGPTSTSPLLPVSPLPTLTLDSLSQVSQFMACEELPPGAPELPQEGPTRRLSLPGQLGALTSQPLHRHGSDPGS

In order of falling “hERG current change (%, negative = inhibition) at 10uM” value:
1. COc1ccc(NC(=O)CCCn2c(=O)c3sccc3n(Cc3cccc(C)c3)c2=O)cc1  12.7%
2. Cc1ccc(OC(C)C(=O)Nc2ccc3c(c2)n(C)c(=O)n3C)c(C)c1 (stereo not shown)  11.7%
3. Cc1ccc(S(=O)(=O)NC(CC(C)C)C(=O)NCC(C)(C)N2CCOCC2)cc1 (stereo not shown)  11.6%
4. O=C(Cn1cnc2ccccc21)OCC(=O)N1CCCc2ccccc21  8.8%
5. Cc1cc(C)nc(SCCC(=O)Nc2ccc(F)cc2)n1  7.84%
6. COc1ccc(/C=C/C(=O)OCC(=O)c2c(N)n(C)c(=O)n(C)c2=O)cc1  5.38%
7. CCCCNC(=S)N/N=C/c1ccccc1F  2.81%
8. CSCCC(NC(=O)COc1cccc2ccccc12)C(=O)O (stereo not shown)  0.83%
9. Cc1cccc(OCC(=O)OCC(=O)c2c(N)n(C)c(=O)n(C)c2=O)c1C  -1.84%
10. Cc1ccc(N2CC(C(=O)OCC(=O)c3c(N)n(CC(C)C)c(=O)n(C)c3=O)CC2=O)cc1 (stereo not shown)  -3.07%
11. Cc1cnc(C(=O)OCC(=O)NCCc2ccccc2)cn1  -3.4%
12. CCc1ccc(N2CC(C(=O)OCC(=O)c3c(N)n(CC(C)C)c(=O)n(C)c3=O)CC2=O)cc1 (stereo not shown)  -7.72%
13. O=C(c1cccc(NS(=O)(=O)c2cccc(F)c2)c1)N1CCN(c2ccccc2)CC1  -8.41%
14. Cn1c(N)c(C(=O)COC(=O)COc2ccccc2C#N)c(=O)n(C)c1=O  -23.2%
15. COc1ccc(CCC(=O)OCC(=O)c2c(N)n(CC(C)C)c(=O)n(C)c2=O)cc1  -33.4%
16. CC(C)Cn1c(N)c(C(=O)COC(=O)CCc2nc3ccccc3c(=O)[nH]2)c(=O)n(C)c1=O  -36%
17. Cc1ccc(S(=O)(=O)NCc2ccc(C(=O)NCCN(Cc3ccccc3)C(C)C)cc2)cc1  -36.4%
18. Cn1c(N)c(C(=O)COC(=O)/C=C/c2ccc(Cl)cc2)c(=O)n(C)c1=O  -43.3%
19. Cn1c(N)c(C(=O)COC(=O)/C=C/c2ccc(F)cc2)c(=O)n(C)c1=O  -51.8%
20. CC(C)Cn1c(N)c(C(=O)COC(=O)C2CC(=O)N(c3ccc4c(c3)OCCO4)C2)c(=O)n(C)c1=O (stereo not shown)  -52.6%
21. CCc1ccccc1OCC(=O)OCC(=O)c1c(N)n(C)c(=O)n(C)c1=O  -53.6%
22. COc1ccccc1CCC(=O)OCC(=O)c1c(N)n(CC(C)C)c(=O)n(C)c1=O  -70.3%
